Rab9 prom act: activators of Rab9 promoter | 320,000 tested, 2.8% active | Huh7 Rab9 promoter-luciferase reporter, luminescence, 24 h | Potency, µM (top dose mostly 9.22 µM), most hits filed as activators; further: nearly all actives have a fitted effect of over 60% in size
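Promoter activation is measured as luciferase luminescence in Huh7 cells stably transfected with a Rab9 promoter–luciferase construct, following 24 h compound exposure at 37 °C and 10 min reagent incubation at ambient temperature.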
FLuc modulator: inhibits or activates purified firefly luciferase, miR-21 counter-screen; purified FLuc, Km substrates, luminescence inhibition; Potency, µM (series often up to 57.5 µM), actives largely listed as inhibitors; 360,000 tested, 6.9% active; AID 588342; further: nearly all actives have a fitted effect of over 55% in size
Target sequence (P08659 whole entry, looked up): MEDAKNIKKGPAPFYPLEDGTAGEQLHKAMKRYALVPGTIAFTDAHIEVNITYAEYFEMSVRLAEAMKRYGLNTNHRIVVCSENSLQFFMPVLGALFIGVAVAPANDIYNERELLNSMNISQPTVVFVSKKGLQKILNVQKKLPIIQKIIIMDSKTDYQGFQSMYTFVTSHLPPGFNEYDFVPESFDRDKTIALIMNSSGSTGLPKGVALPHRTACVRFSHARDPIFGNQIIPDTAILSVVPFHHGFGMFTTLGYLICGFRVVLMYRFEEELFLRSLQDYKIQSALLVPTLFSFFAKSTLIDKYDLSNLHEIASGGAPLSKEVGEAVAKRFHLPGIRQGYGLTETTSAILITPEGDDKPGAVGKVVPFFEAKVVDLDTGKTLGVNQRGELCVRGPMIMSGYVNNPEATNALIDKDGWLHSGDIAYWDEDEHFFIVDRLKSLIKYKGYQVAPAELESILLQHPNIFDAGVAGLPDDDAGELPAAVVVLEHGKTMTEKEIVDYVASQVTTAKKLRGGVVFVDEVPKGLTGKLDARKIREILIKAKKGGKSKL
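Biochemical qHTS of compounds, final roughly 60 µM downward over six points, against 10 nM purified firefly luciferase using Km concentrations of substrates (10 uM D-luciferin, 10 uM ATP) in Tris acetate pH 7.5 buffer; luminescence output.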
p53 reactivation: mutant p53 re-activation in reporter cells | H1299 p53-A138V BP100-luciferase reporter, luminescence, 24 h | AID 504706 | 320,000 tested, 0.063% active | Potency, µM (titrated, usually from 92.2 µM), most hits filed as activators; further: nearly all actives have a fitted effect of over 45% in size
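p53-null H1299 cells stably carrying temperature-sensitive p53-A138V and a BP100-luciferase reporter were pinned with compounds (4-point, 1:5 series) and held 24 hrs at 37 deg C. Luminescence was read 10 min after detection reagent.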
ELG1 genotox: induces genotoxicity in HEK293T cells with luciferase-tagged ELG1. HEK293T ELG1-luciferase reporter, luminescence, 16 h. Potency, µM (highest dose often 46 µM), most hits filed as activators. 330,000 tested, 1.3% active; further: nearly all actives have a fitted effect of over 60% in size
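HEK293T cells expressing luciferase-tagged ELG1 were exposed to compound or DMSO vehicle for 16 hr at 37 °C and 5% CO2. Luciferase activity was then measured with ONE-Glo after 30 min at room temperature.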
SMN2 splice up: increases expression of the SMN2 splice variant. HEK293 SMN2-luciferase splicing reporter, luminescence, 30-36 h. Potency, µM (top dose mostly 46.1 µM), usual class: activators. 210,000 tested, 2.8% active. AID 1458; further: nearly all actives have a fitted effect of over 55% in size
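HEK293 cells carry an SMN2 […]–luciferase reporter in which exon 7 inclusion puts luciferase in frame. Cells were plated 10-12 h before compound addition, then incubated 30-36 h at 37C. ONE-Glo luminescence was read; sodium butyrate at 4.5 mM final served as control.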
NPC1 prom act: activates the NPC1 promoter; Huh7 NPC1 promoter luciferase reporter, 24 h; Potency, µM (top dose mostly 9.22 µM), hits mostly activators; 320,000 tested, 2.4% active; AID 485313; further: nearly all actives have a fitted effect of over 60% in size
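Huh7 cells stably carrying NPC1 promoter–luciferase, plated in Opti-MEM with 10% FBS for 2 h, were exposed to compound in DMSO for 24 h at 37 °C; luciferase reagent was added for 10 min and luminescence read.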
Numbers stand for hits; . = inactive; ? = inconclusive; / = not tested or not shown; [ ] = another dose, or the depositor's remark. An excerpt weighted towards active compounds, which were near 7.4% of everything screened. The call rests on the fitted dose curve; in most records, active means well fitted curve in the direction sought with a large enough effect; inconclusive means small, poorly fitted or top-dose-only effect, or another doubt; inactive means no such curve, though single readings can be large; an effect the other way counts as inactive or inconclusive.

SMILES	Rab9 prom act	FLuc modulator	p53 reactivation	ELG1 genotox	SMN2 splice up	NPC1 prom act
Cc1ccc(Cc2cnc(NC(=O)c3cccs3)s2)cc1	?	2.69µM	?	.	14.1µM	2.82µM
CC(=O)c1sc(NC(=O)CSCc2c(C)noc2C)nc1-c1ccccc1	.	.	.	.	/	.
N/C(=N\OC(=O)c1ccc2ccccc2c1)c1ccccn1	?	0.15µM	.	0.58µM	?	?
COc1cccc(NC(=O)CSc2cc(C)[nH]c(=O)n2)c1	/	.	/	/	/	/
Cc1csc(NC(=O)CSc2nnc(-c3ccccc3)o2)n1	2µM	.	?	5µM	11µM	3.2µM
CCOc1ccc(CNC(=O)c2cc3c(=O)oc4ccc(C)cc4c3s2)cc1	/	.	/	/	.	/
CNc1ccc(/C=C/C(=O)c2ccc(C)cc2)cc1[N+](=O)[O-]	.	?	?	?	.	.
COCCOC(=O)CSc1ncccc1-c1nc2cc(C)c(C)cc2[nH]1	3.5µM	2.1µM	.	?	16µM	?
O=C(/C=C/c1ccco1)NC(=S)Nc1nc(-c2ccc(Cl)cc2)cs1	.	.	.	.	/	.
CSc1ccccc1C(=O)Nc1ccc(C)c(C)c1	?	15µM	.	?	?	?
O=C(Nc1ccccc1C(=O)NC1CCCCC1)c1ccccc1	.	.	.	?	/	.
CC(C)=CC(=O)OCc1cc([N+](=O)[O-])cc2c1OCOC2	?	24µM	.	?	?	.
COc1ccc(OCC(=O)N/N=C2\CCc3ccccc32)cc1	.	19µM	.	?	.	.
S=C(Nc1ccc(Br)cc1)NC1CCCCC1	.	10.7µM	?	.	12.6µM	.
O=C(NCC1COc2ccccc2O1)c1ccc(Cl)cc1 (centres undefined)	2.5µM	7.6µM	?	12µM	14µM	3.5µM
Cn1c(SCc2ccccc2F)nc2cccnc21	2.24µM	9.53µM	?	?	12.6µM	1.41µM
CC1(C)CCCN(Cc2c(O)ccc3c(=O)c(-c4nc5ccccc5s4)c(N)oc23)C1	?	6.01µM	.	?	/	.
COc1ccc(-c2cc(C(=O)N(C)CC(=O)Nc3cccc(F)c3)c3ccccc3n2)cc1	.	19µM	.	.	/	.
COc1ccc(C(=O)CC2(O)C(=O)Nc3c(C)cccc32)c(OC)c1OC (centres undefined)	/	.	/	/	/	/
N=c1sc2ccccc2n1CCS (tested in a mixture with another compound)	/	/	/	/	.[9.22 µM]	/
Cc1ccc(OCC(=O)NCCNC(=O)c2ccncc2)cc1C	.	.	.	.	/	.
C=CCn1cc(/C=N/NC(=O)COc2cccc3cccnc23)c2ccccc21	.	?	.	.	.	.
COc1ccc(-c2csc(/C(C#N)=C\c3ccc(O)c([N+](=O)[O-])c3)n2)cc1OC	.	15.1µM	.	.	/	.
O=C(Nc1nnc(-c2ccccc2)s1)c1ccccc1O	2.5µM	4.3µM	?	.	/	1.8µM
CC(C)NC(=S)N/N=C/c1ccc(C(C)(C)C)cc1	.	.	.	.	.	.
SMILES	Rab9 prom act	FLuc modulator	p53 reactivation	ELG1 genotox	SMN2 splice up	NPC1 prom act
O=C(Nc1ncc(Cc2cccc(Cl)c2)s1)C1=NCCN1	.	.	.	.	.	.
Cc1ccccc1C(=O)N/N=C/c1ccccn1	3.98µM	8.49µM	?	25.9µM	11.2µM	3.16µM
O=C(Cn1c(SCc2ccccc2F)nc2cccnc21)Nc1ccc(F)c(Cl)c1	/	26.9µM	/	/	/	/
Cc1ccc(-c2cn3nc(N4CCCC(C(=O)NCc5ccccc5F)C4)sc3n2)cc1 (centres undefined)	/	6µM	/	/	/	/
O=C(Oc1ccc2c3c(c(=O)oc2c1)CCCC3)c1ccco1	.	16.9µM	.	.	.	.
CCC(CO)Oc1cc(NCc2ccc(C(C)(C)C)cc2)c2ncn(C(C)C)c2c1 (centres undefined)	/	/	.	.	/	/
CCOC(=O)c1sc(NC(=O)c2cc(-c3ccc(C)cc3)nc3ccccc23)c(C#N)c1C	.	12µM	.	.	.	.
Cc1cc2c(cc1Cl)N(C(=O)Nc1ccc(Oc3cccnc3C)nc1)CC2	.	/	/	/	/	.
CCOC(=O)c1noc2ncn(CC(=O)Nc3cccc(Cl)c3)c(=O)c12	/	.	/	/	/	/
Cc1ccnc(Nc2nc3ccccc3o2)n1	0.4µM	3µM	.	1.2µM	2.5µM	?
CCOc1cc(CNCCSc2nnnn2C)cc(Cl)c1OCc1ccc(Cl)cc1	/	.	/	/	.	/
Cc1ccc(Nc2nc(-c3cccnc3)cs2)cc1C	?	0.849µM	?	2.31µM	/	?
CCCc1nc2ccccc2c(C(=O)OCC(=O)N2CCc3ccccc32)c1CC	.	?	.	.	.	.
CCc1nnc(NC(=O)c2ccc3nc(CC)c(CC)nc3c2)s1	.	?	.	.	.	.
O=C(NCCCn1ccnc1)c1cn(-c2ccccc2)nc1-c1ccccc1	/	12µM	/	/	.	/
COc1cccc(CN2C(=NC(=O)C3CC3)SC3CS(=O)(=O)CC32)c1 (centres undefined)	.	.	.	.	/	.
O=c1c(-c2ccc(O)cc2)coc2cc(O)cc(O)c12	13µM	21µM	?	16µM	25µM	5.8µM
COc1cccc(N2C(=O)C(CC(=O)Nc3cccc(F)c3)N(C(C)C)C2=O)c1 (centres undefined)	/	.	/	/	/	/
Cn1c(SCC(=O)Nc2ccc(N3CCOCC3)cc2)nnc1-c1ccccc1F	.	17µM	.	.	/	.
O=C(Oc1ccc2cc(Br)ccc2c1)c1cccnc1	.	?	.	.	.	.
COc1ccccc1C(=O)Nc1ccc2c(c1)nc1n2CCN(Cc2ccccc2)C1	.	?	.	.	.	.
CSc1ccccc1C(=O)Nc1cc(C)cc(C)c1	.	?	.	.	.	.
COc1ccc2c(c1OC)C(=O)N(c1cccc(C)c1)C2	1.4µM	1.5µM	?	2.1µM	14µM	1.4µM
CCOC(=O)c1[nH]c2c(c1Cc1ccccc1)C(=O)CC(c1ccc(Cl)cc1)C2 (centres undefined)	/	.	/	/	.	/
CC(=O)Oc1c(-c2ccc(Br)o2)oc2ccccc2c1=O	.	.	/	.	/	.
COc1cccc(NC(=O)c2nnn(CCc3ccccc3)c2N)c1	.	15µM	?	?	?	.
CN(C(=O)c1ccccc1Cl)c1ccccc1C(=O)NCCc1ccccc1	.	.	.	.	/	.
Cc1ccc(-c2nc3s/c(=C\c4ccco4)c(=O)n3n2)cc1	.	0.76µM	?	.	.	.
COc1cccc2cc(C(=O)Nc3cccc(C)n3)c(=O)oc12	?	0.21µM	?	2.3µM	.	.
O=C(N/N=C(/c1ccccc1)c1ccncc1)c1ccc2c(c1)OCO2	.	.	.	.	.	.
